# Values joined by “and” are separate entries in the source; they are usually repeats but may differ in a detail not shown here. Equal entries are not always repeated. Records with an inconclusive call do not appear. For some of these results: Measured potencies and affinities stand elsewhere. Active and inactive are the calls of the source. Rule as the data show it, unless noted: active = inhibition above about 80%; inactive = the rest.
# Experiments:
# [1] = JHH-DIPG-1 glioma cell viability, MIPE5.0 library, CellTiter-Glo luminescence, qHTS (AID 1347067; cut-off not given, nearly all actives have AC50 up to about 26 µM;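 also: cells exposed to compound for 48 hours before readout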); conditions: JHH-DIPG-1 glioma viability, CellTiter-Glo ATP luminescence
# [2] = growth inhibition, single agents and combos, LFS_MB_1R, cell-based, cisplatin or BGB combos, synergistic combos for chromothripsis tumors (AID 1671452); conditions: LFS_MB_1R medulloblastoma cells, stronger effect = higher value;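 also: cells exposed for 96 hours before readout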
# [3] = growth inhibition, single agents and combos, CRL2098, cell-based, BGB or cisplatin IC20 combos, synergistic combos for chromothripsis tumors (AID 1671454); conditions: CRL2098 osteosarcoma cells, drug combinations, stronger effect = higher value;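 also: cells exposed for 96 h before readout; 0% = vehicle DMSO and 100% = killing by high DMSO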
# [4] = growth inhibition, single agents and combos, HD-MB03, cell-based, BGB or cisplatin IC20 combos, synergistic combos for chromothripsis tumors (AID 1671455; in the data active = inhibition above about 83%;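 also: 0% = vehicle DMSO and 100% = high DMSO as cytotoxic control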); conditions: HD-MB03 medulloblastoma cells, stronger effect = higher value
# [5] = growth inhibition, single agents and combos, UWB1.289, cell-based, BGB or cisplatin combos, synergistic combos for chromothripsis tumors (AID 1671456); conditions: UWB1.289 ovarian carcinoma cells, stronger effect = higher value;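 also: cells exposed to compound for four days; 0% = vehicle DMSO and 100% = killing by high DMSO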
# [6] = growth inhibition, single agents and combos, LFS_MB_2R, cell-based, cisplatin combos, synergistic combos for chromothripsis tumors (AID 1671457); conditions: LFS_MB_2R medulloblastoma cells, stronger effect = higher value;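 also: cells exposed to compound for four days before readout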
# [7] = UWB1.289_BRCA1 ovarian cancer growth, cell-based, BGB or cisplatin combinations (AID 1671459); conditions: UWB1.289 BRCA1 ovarian carcinoma, drug combinations, stronger effect = higher value
# [8] = drug combination toxicity in non-malignant astrocytes – cell-based, BGB or cisplatin IC20 combos, cytotoxicity control for chromothriptic childhood tumor combination screen (AID 1671460); conditions: Human astrocytes, viability inhibition, drug combinations, at 0.5 µM, stronger effect = higher value;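 also: cells exposed to compounds for 96 hours before viability readout; 0% = vehicle and 100% = killing control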
# [9] = RCMB18 cell growth, single agent and combined, cisplatin and BGB IC40 combos (AID 1671462); conditions: RCMB18 medulloblastoma cells, stronger effect = higher value;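 also: cells exposed to compound for four days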
# [10] = CRL1545 cell growth, single agent and combined, cisplatin and BGB IC20 combos (AID 1671464); conditions: CRL1545 osteosarcoma cells, stronger effect = higher value;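 also: cells exposed to compound for 96 hours before readout; 0% = vehicle DMSO and 100% = high DMSO killing control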
# [11] = viability loss in pontine glioma line – cell-based, JHH-DIPG-1, MIPE4.0, CellTiter-Glo, qHTS, dose response (AID 1347062; cut-off not given, nearly all actives have AC50 up to about 27 µM;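 as to AC50: cells exposed to compound for two days before readout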); conditions: JHH-DIPG-1 viability, CellTiter-Glo ATP luminescence
# [12] = viability loss in pontine glioma line – cell-based, SU-DIPG-XIII, MIPE5.0, CellTiter-Glo, qHTS, dose response (AID 1347064; cut-off not given, nearly all actives have AC50 up to about 23 µM;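 as to AC50: cells exposed to compound for 48 hours before the viability read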); conditions: CellTiter-Glo ATP luminescence
# [13] = compounds altering HSF1 focus formation in cells – imaging, Selleck Cancer Library (AID 1347162; in the data active = plate-normalised HSF1 focus index below about 0.46); conditions: human cells, HSF1 nuclear foci imaging, at 10 µM; SSMD: measured here: HSF1 foci SSMD mean; cell count: measured here: cell number; plate-normalised HSF1 focus index: stronger effect = lower value
# [14] = viability loss in pontine glioma line – cell-based, SU-DIPG-XXV, MIPE5.0, CellTiter-Glo, qHTS, dose response (AID 1347065; cut-off not given, nearly all actives have AC50 up to about 26 µM;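 also: cells exposed to compound for 48 hours before ATP readout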); conditions: CellTiter-Glo ATP luminescence
# [15] = system: Neuropilin-2 / VEGF-C interaction (human); experiment: small molecules blocking Neuropilin-2/VEGF-C interaction – biochemical, microplate binding format, z-score (AID 743281; call rule not given here); conditions: microplate NRP2/VEGF-C binding assay; stronger effect = lower value
# [16] = rescue of PC12 cells from polyQ htt toxicity – LDH release (AID 1610); conditions: PC12 mutant huntingtin toxicity, final LDH at 4 uM, stronger effect = lower value
# [17] = target: Calcium-dependent protein kinase 1 (Plasmodium falciparum (isolate 3D7)) (UniProt P62344); experiment: PfCDPK1 kinase inhibitors, biochemical, TCAMS library (AID 1159585; cut-off not given, nearly all actives have IC50 up to about 0.98 µM;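 also: inhibitors leave more ATP so luminescence rises with inhibition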); conditions: recombinant PfCDPK1, Kinase-Glo ATP depletion luminescence
# [18] = target: Plasmodium falciparum protein kinase 6 (PK6, PF3D7_1337100) (UniProt Q8IDW1); experiment: PfPK6 kinase inhibitors, biochemical, TCAMS library (AID 1159586; call rule not given here); conditions: recombinant PfPK6, Kinase-Glo ATP depletion luminescence
# [19] = target: Protein kinase 7 (PK7), Plasmodium falciparum 3D7 (PF3D7_0213400) (UniProt Q7YTF7); experiment: inhibition of Plasmodium PK7 catalytic activity – biochemical, TCAMS antimalarial set, Kinase-Glo luminescence (AID 1159587; call rule not given here); conditions: recombinant PfPK7, Kinase-Glo ATP depletion luminescence
# [20] = chitosan synthesis blockers in C. neoformans – flow cytometry, Cibacron Brilliant Red staining (AID 1347148; call rule not given here;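 also: compound exposure lasted three days at 37 degrees C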); conditions: Cryptococcus neoformans chitosan, stronger effect = lower value; at 10 µM unless noted
# [21] = measured here: combination with BGB IC40, at 0.05 µM
# [22] = measured here: combination with cisplatin, at 0.5 µM
# [23] = measured here: combination with cisplatin, at 5 µM
# [24] = measured here: combination with BGB at IC20, at 0.5 µM
# [25] = measured here: combination with cisplatin at IC20, at 0.5 µM
# [26] = measured here: combo with BGB at IC20, at 0.5 µM
# [27] = measured here: combo with cisplatin at IC20, at 0.5 µM
# [28] = measured here: inhibition with BGB combination, at 0.05 µM
# [29] = measured here: inhibition with cisplatin combination, at 0.05 µM
# [30] = BGB combination, concentration series, at 5 µM
# [31] = cisplatin combination, concentration series, at 5 µM
# [32] = measured here: combo with BGB IC20
# [33] = measured here: combo with cisplatin IC20
# [34] = measured here: BGB IC40 combination, at 0.05 µM
# [35] = measured here: with BGB IC20 combination, at 0.5 µM
# [36] = measured here: with cisplatin IC20 combination, at 0.5 µM
# Sequence of Protein kinase 7 (PK7), Plasmodium falciparum 3D7 (PF3D7_0213400) (Q7YTF7 1-343): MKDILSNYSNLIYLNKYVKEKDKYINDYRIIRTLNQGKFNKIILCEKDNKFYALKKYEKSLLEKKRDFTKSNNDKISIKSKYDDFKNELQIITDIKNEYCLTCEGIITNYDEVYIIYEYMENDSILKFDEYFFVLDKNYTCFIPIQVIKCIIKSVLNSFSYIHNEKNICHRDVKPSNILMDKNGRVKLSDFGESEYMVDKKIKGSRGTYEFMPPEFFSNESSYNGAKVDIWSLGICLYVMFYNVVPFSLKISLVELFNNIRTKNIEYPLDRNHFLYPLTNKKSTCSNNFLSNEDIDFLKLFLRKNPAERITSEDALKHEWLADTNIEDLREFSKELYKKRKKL
# Sequence of Plasmodium falciparum protein kinase 6 (PK6, PF3D7_1337100) (Q8IDW1 1-305): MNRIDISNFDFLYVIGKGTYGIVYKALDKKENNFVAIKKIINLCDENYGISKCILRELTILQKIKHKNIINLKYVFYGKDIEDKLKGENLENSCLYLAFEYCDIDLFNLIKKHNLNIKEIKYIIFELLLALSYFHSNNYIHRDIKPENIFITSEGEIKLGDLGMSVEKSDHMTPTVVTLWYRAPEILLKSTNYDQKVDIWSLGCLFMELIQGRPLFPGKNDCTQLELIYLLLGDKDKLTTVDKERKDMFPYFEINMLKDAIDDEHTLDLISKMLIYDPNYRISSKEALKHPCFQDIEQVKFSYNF
# Sequence of Calcium-dependent protein kinase 1 (Plasmodium falciparum (isolate 3D7)) (P62344 whole entry, looked up): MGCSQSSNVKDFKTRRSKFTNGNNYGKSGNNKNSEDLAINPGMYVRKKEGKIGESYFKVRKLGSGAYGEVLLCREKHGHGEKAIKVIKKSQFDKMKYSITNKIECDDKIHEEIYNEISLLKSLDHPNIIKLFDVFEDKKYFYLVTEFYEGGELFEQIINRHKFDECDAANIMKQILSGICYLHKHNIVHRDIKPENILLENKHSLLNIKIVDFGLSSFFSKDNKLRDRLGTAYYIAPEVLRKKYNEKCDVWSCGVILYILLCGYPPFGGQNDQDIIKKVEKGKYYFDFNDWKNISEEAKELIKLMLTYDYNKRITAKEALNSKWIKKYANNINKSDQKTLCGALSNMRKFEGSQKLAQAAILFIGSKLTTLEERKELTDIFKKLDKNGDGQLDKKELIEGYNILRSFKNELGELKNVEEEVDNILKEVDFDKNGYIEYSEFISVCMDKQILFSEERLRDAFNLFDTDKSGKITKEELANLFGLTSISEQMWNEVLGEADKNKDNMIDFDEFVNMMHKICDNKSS
smiles,measurement,setting,value
O=C(O)CCCc1ccc(N(CCCl)CCCl)cc1,AC50,[1],16600 nM (active)
same,inhibition,[2]; at 0.5 µM,1.38% (inactive)
same,inhibition,[2]; [21],-18.1%
same,inhibition,[2]; [22],34.7%
same,inhibition,[2]; [23],17.9%
same,inhibition,[3]; at 0.5 µM,-43.4% (inactive)
same,inhibition,[3]; [24],-73.2%
same,inhibition,[3]; [25],-65.8%
same,inhibition,[4]; at 0.5 µM,-3.23% (inactive)
same,inhibition,[4]; [26],-9.02%
same,inhibition,[4]; [27],0.904%
same,inhibition,[5]; at 0.5 µM,-7.41% (inactive)
same,inhibition,[5]; [28],-22.1%
same,inhibition,[5]; [29],-7.19%
same,inhibition,[6]; at 0.5 µM,-24.2% (inactive)
same,inhibition,[6]; [22],-24.7%
same,inhibition,[6]; [23],-25.9%
same,inhibition,[7]; [30],-9.82%
same,inhibition,[7]; at 0.5 µM,-20.2% (inactive)
same,inhibition,[7]; [31],4.66%
same,inhibition,[8],-13.8% (inactive)
same,inhibition,[8]; [32],-14.7%
same,inhibition,[8]; [33],-9.75%
same,inhibition,[9]; at 0.5 µM,-21.5% (inactive)
same,inhibition,"[9]; cisplatin combo, at 5 µM",-8.27%
same,inhibition,[9]; [34],-18.3%
same,inhibition,[9]; [22],-40%
same,inhibition,"[9]; single agent, at 5 µM",-21%
same,inhibition,[10]; at 0.5 µM,-17.8% (inactive)
same,inhibition,[10]; [35],-15.9%
same,inhibition,[10]; [36],-18.8%
same,inhibition,"[10]; single agent, at 0.05 µM",15.9%
same,inhibition,"[10]; single agent, at 5 µM",10.1%
N[C@@H](Cc1ccc(N(CCCl)CCCl)cc1)C(=O)O,AC50,[11],23500 nM (active)
same,AC50,[12],18600 nM (active)
same,SSMD,[13],1.42
same,cell count,[13],7340
same,plate-normalised HSF1 focus index,[13],1.09 (inactive)
CN(C)[C@@H]1C(=O)C(C(N)=O)=C(O)[C@@]2(O)C(=O)C3=C(O)c4c(O)cccc4[C@@](C)(O)[C@H]3C[C@@H]12,outcome,[11],inactive
same,outcome,[14],inactive
same,outcome,[1],inactive
COc1ccc(C(CN(C)C)C2(O)CCCCC2)cc1 (centres undefined),z-score,[15],0.57 (inactive)
same,outcome,[11],inactive
CCC1(c2ccc(N)cc2)CCC(=O)NC1=O (centres undefined),outcome,[14],inactive
same,outcome,[1],inactive
same,SSMD,[13],1.46
same,cell count,[13],7280
same,plate-normalised HSF1 focus index,[13],1.05 (inactive)
CC(NC(C)(C)C)C(=O)c1cccc(Cl)c1 (centres undefined),z-score,[15],-0.243 (inactive) and -0.0135 (inactive)
same,outcome,[11],inactive
same,outcome,[1],inactive
C=C(C)[C@H]1Cc2c(ccc3c2O[C@@H]2COc4cc(OC)c(OC)cc4[C@@H]2C3=O)O1,AC50,[12],8330 nM (active)
same,AC50,[14],1180 nM (active)
same,AC50,[1],1480 nM (active)
O=C(O)c1nn(Cc2ccc(Cl)cc2Cl)c2ccccc12,outcome,[14],inactive
same,outcome,[1],inactive
same,SSMD,[13],0.502
same,cell count,[13],6570
same,plate-normalised HSF1 focus index,[13],1.03 (inactive)
C[C@@H]1C[C@@H]([C@H](O)CC2CC(=O)NC(=O)C2)C(=O)[C@@H](C)C1,normalised LDH release,[16],0.469
same,outcome,[17],inactive
same,outcome,[18],inactive
same,outcome,[19],inactive
same,AC50,[11],743 nM (active)
same,AC50,[14],372 nM (active)
same,fold fluorescence,[20],9.32 [at 177.7 µM] (inactive)
CN(C)[C@@H]1C(=O)C(C(N)=O)=C(O)[C@@]2(O)C(=O)C3=C(O)c4c(O)cccc4[C@@](C)(O)[C@H]3[C@H](O)[C@@H]12,normalised LDH release,[16],0.818
same,outcome,[11],inactive
same,outcome,[12],inactive
same,outcome,[1],inactive
CN1C(=O)CCS(=O)(=O)C1c1ccc(Cl)cc1 (centres undefined),outcome,[11],inactive
same,outcome,[12],inactive
same,outcome,[1],inactive
O=c1[nH]c2ccccc2n1C1CCN(CCCC(c2ccc(F)cc2)c2ccc(F)cc2)CC1,normalised LDH release,[16],0.918
same,fold fluorescence,[20],5.15 [at 108.3 µM] (inactive)
O=c1[nH]c2ccccc2n1CCCN1CCC(n2c(=O)[nH]c3cc(Cl)ccc32)CC1,outcome,[11],inactive
same,outcome,[12],inactive
Clc1ccc(CO/N=C(\Cn2ccnc2)c2ccc(Cl)cc2Cl)c(Cl)c1,outcome,[15],inactive
O=P1(N(CCCl)CCCl)NCCCO1 (centres undefined),outcome,[11],inactive
same,outcome,[12],inactive
same,outcome,[1],inactive
same,SSMD,[13],1.32
same,cell count,[13],7410
same,plate-normalised HSF1 focus index,[13],1.05 (inactive)
same,inhibition,[2]; at 0.5 µM,-27.2% (inactive) and -18.7% (inactive)
same,inhibition,[2]; [21],-28.1% and -17.9%
same,inhibition,[2]; [22],-62% and -22.2%
same,inhibition,[2]; [23],-58.8% and -8.04%
same,inhibition,[3]; at 0.5 µM,-64.7% (inactive) and -26.3% (inactive)
same,inhibition,[3]; [24],-52.1% and -36.9%
same,inhibition,[3]; [25],-105% and -14.6%
same,inhibition,[4]; at 0.5 µM,-15.6% (inactive) and -8.72% (inactive)
same,inhibition,[4]; [26],-13.1% and -5.67%
same,inhibition,[4]; [27],-23.9% and -12.6%
same,inhibition,[5]; at 0.5 µM,-11% (inactive) and -0.72% (inactive)
same,inhibition,[5]; [28],0.467% and -11.6%
same,inhibition,[5]; [29],-17.5% and -3.57%
same,inhibition,[6]; at 0.5 µM,-8.87% (inactive) and -10.9% (inactive)
same,inhibition,[6]; [22],-12.2% and -3.73%
same,inhibition,[6]; [23],-12% and -15.2%
same,inhibition,[7]; [30],-8.88% and 6.63%
same,inhibition,[7]; at 0.5 µM,-10.4% (inactive) and -3.19% (inactive)
same,inhibition,[7]; [31],-43.5% and 10.9%
same,inhibition,[8],1.59% (inactive) and 8.63% (inactive)
same,inhibition,[8]; [32],0.13% and 3.09%
same,inhibition,[8]; [33],6.54% and 14.4%
same,inhibition,[9]; at 0.5 µM,-4.96% (inactive) and -6.79% (inactive)
same,inhibition,"[9]; cisplatin combo, at 5 µM",-39% and 8.55%
same,inhibition,[9]; [34],-12.6% and 10%
same,inhibition,[9]; [22],-20.8% and 7.02%
same,inhibition,"[9]; single agent, at 5 µM",-6.86% and -4.77%
same,inhibition,[10]; at 0.5 µM,-20.8% (inactive) and -21.4% (inactive)
same,inhibition,[10]; [35],-33.7% and 3.63%
same,inhibition,[10]; [36],-16.2% and -34%
same,inhibition,"[10]; single agent, at 0.05 µM",-25% and -2.49%
same,inhibition,"[10]; single agent, at 5 µM",10.9% and -41%
N[C@@H]1C[C@H]1c1ccccc1,outcome,[11],inactive
same,outcome,[12],inactive
same,outcome,[14],inactive
same,outcome,[1],inactive
C[C@@H]1O[C@@H](O[C@H]2C[C@@H](O)[C@]3(CO)[C@H]4[C@H](O)C[C@]5(C)[C@@H](C6=CC(=O)OC6)CC[C@]5(O)[C@@H]4CC[C@]3(O)C2)[C@H](O)[C@H](O)[C@H]1O,AC50,[11],6.62 nM (active)
same,AC50,[14],93.4 nM (active)
same,AC50,[1],18.6 nM (active)
same,fold fluorescence,[20],4.64 [at 85.5 µM] (inactive)

# Source: PubChem BioAssay
